Results: PubChem BioAssay (NCI)
About 83,000 compounds went through this panel and 20% of them were active in at least one assay; those are over-represented in the sample as a whole.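 Treatment: one concentration, 48 hours, 96-well format. Scoring: percent growth, with anything below 10 considered active.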 Values without a mark were called inactive. Calls of active or inactive are those of the source.

The compounds below were run on TK-10 renal (assay: NCI-60 one-dose screen, 48 h (100 = growth as untreated, 0 = no growth, -100 = all killed)). Conditions: 10 µM.

| Compound | growth |
| --- | --- |
| CN(C)CCN=c1nc2c(c(N)n1-c1ccccc1)c(=S)n(-c1ccccc1)c(=S)n2-c1ccccc1 | 47.7% |
| CC1(O)CCC2CC3OC3(C)CCC3OC3(C)CCC1C2(C)C (configuration not stated) | 109% |
| C(CCCC1=NCCO1)CCCC1=NCCO1 | 110% |
| COc1ccc(Nc2cc(C)nc(NCCCNc3ccnc4cc(Cl)ccc34)n2)cc1 | -83.9% (active) |
| N#Cc1cc(-c2cc3ccccc3o2)oc1N | 11.9% |
| CC1(C)N=C(N)N=C(N)N1c1ccc(CCc2ccccc2)c(Cl)c1 | 21% |
| Cc1cc(C)c(NC(=O)c2sc3nc4c(cc3c2N)C(=O)CCC4)c(C)c1 | 44.8% |
| O=C1Nc2ccccc2C1=NC1CCCCC1 | 107% |
| COc1ccc(Nc2ccnc(NCCNc3ccnc4cc(Cl)ccc34)n2)cc1 | 71.6% |
| Nc1nc(N)c(NC(=O)CNc2ccc(C(=O)O)cc2)c(N)n1 | 108% |
| CCN(CC)CCNC(=O)c1ccc(NC(C)=O)cc1 | 103% |
| c1ccc(CP(Cc2ccccc2)c2ccccc2)cc1 | 98.6% |
| COc1ccc2c(c1)[n+]([O-])c(C#N)c(NC(=O)c1ccco1)[n+]2[O-] | 112% |
| NC(=S)N=Nc1c(O)c2ccccc2c2ccccc12 | 116% |
| CCCCOc1ccc(NC(=O)Nc2nnc(C)s2)cc1 | 118% |
| CCOC(=O)C(CSC(c1ccccc1)(c1ccccc1)c1ccccc1)NC(=O)C(CSC(c1ccccc1)(c1ccccc1)c1ccccc1)NC(c1ccccc1)(c1ccccc1)c1ccccc1 (configuration not stated) | 118% |
| N#Cc1ncc(-c2cc(F)c(F)c(F)c2)c(NC2CCCCCC2)n1 | 105% |
| O=C1/C(=C\c2ccccc2)CN(C(=O)c2ccccc2F)C/C1=C\c1ccccc1 | 53.8% |
| COc1ccc(/C=C/C(C)=N/OCC(=O)O)cc1 | 87.5% |
| COc1ccc2c(c1)nc(N)c1c3cccnc3cn21 | 51.3% |

| Compound | growth |
| --- | --- |
| COc1ccc(-c2nn(-c3cccc(NC(=O)Nc4ccc(Cl)c(C(F)(F)F)c4)c3)cc2-c2ccncc2)cc1Cl | 10.3% |
| CS(=O)(=O)Nc1ccc(Nc2c3ccccc3nc3cc([N+](=O)[O-])ccc23)cc1 | 16% |
| Cc1ccc(C)c(C(O)(c2cc(C)ccc2C)C2(O)CCCCC2)c1 | 89.8% |
| CC1CC(=O)OC(C)C1 (configuration not stated) | 104% |
| Cc1cs/c(=N\NC(=O)c2cc(-c3cc4ccccc4o3)nn2-c2ccccc2)n1-c1ccccc1 | 121% |
| CN(C)c1ccc(N=C2C=CC(=O)c3ccccc32)cc1 | 111% |
| Cc1ccc(NC(=O)NC2CCCCC2)cc1 | 110% |
| COc1ccc(/C=C2/CN(C(=O)c3ccc(C)cc3)C/C(=C\c3ccc(OC)cc3)C2=O)cc1 | 113% |
| Cc1ccc(Nc2cc(C)nc(NCCCNc3ccnc4cc(Cl)ccc34)n2)cc1 | -94.7% (active) |
| O=C1/C(=C\c2ccc(F)cc2)CN(C(=O)c2ccccc2F)C/C1=C\c1ccc(F)cc1 | 9.87% (active) |
| c1ccc([I+]c2ccccc2)cc1 | 56.6% |
| Cc1[nH]nc2c1C(c1cnn(C)c1)C(C#N)=C(N)O2 (configuration not stated) | 102% |
| CCOC(=O)N1C/C(=C/c2ccc(OC)cc2)C(=O)/C(=C/c2ccc(OC)cc2)C1 | 59.5% |
| COc1ccc(Nc2ncnc3c2c(SC)nn3-c2ccccc2)cc1 | 117% |
| CSC1=NCCCC1 | 125% |
| Clc1nc(Cl)c2c(ncn2C/C=C\Cn2cnc3c(Cl)nc(Cl)nc32)n1 | -97.2% (active) |
| O=C(O)CCCCSc1ncnc2nc[nH]c12 | 98% |
| CN(C)CCS(=O)(=O)CCN(C)C | 103% |
| Clc1ccc(Nc2ccnc(NCCCNc3ccnc4cc(Cl)ccc34)n2)cc1 | -82.9% (active) |

These compounds were tested on ACHN renal in the same assay as above. Conditions: 10 µM.

| Compound | growth |
| --- | --- |
| CN(C)CCN=c1nc2c(c(N)n1-c1ccccc1)c(=S)n(-c1ccccc1)c(=S)n2-c1ccccc1 | 28.3% |
| CC1(O)CCC2CC3OC3(C)CCC3OC3(C)CCC1C2(C)C (configuration not stated) | 102% |
| C(CCCC1=NCCO1)CCCC1=NCCO1 | 105% |
| COc1ccc(Nc2cc(C)nc(NCCCNc3ccnc4cc(Cl)ccc34)n2)cc1 | -93% (active) |
| N#Cc1cc(-c2cc3ccccc3o2)oc1N | 1.36% (active) |
| CC1(C)N=C(N)N=C(N)N1c1ccc(CCc2ccccc2)c(Cl)c1 | 28.7% |
| Cc1cc(C)c(NC(=O)c2sc3nc4c(cc3c2N)C(=O)CCC4)c(C)c1 | 55.3% |
| O=C1Nc2ccccc2C1=NC1CCCCC1 | 97.9% |
| COc1ccc(Nc2ccnc(NCCNc3ccnc4cc(Cl)ccc34)n2)cc1 | 57.3% |
| Nc1nc(N)c(NC(=O)CNc2ccc(C(=O)O)cc2)c(N)n1 | 115% |
| c1ccc(CP(Cc2ccccc2)c2ccccc2)cc1 | 102% |
| COc1ccc2c(c1)[n+]([O-])c(C#N)c(NC(=O)c1ccco1)[n+]2[O-] | 95.1% |
| NC(=S)N=Nc1c(O)c2ccccc2c2ccccc12 | 60.7% |
| CCCCOc1ccc(NC(=O)Nc2nnc(C)s2)cc1 | 94.5% |
| CCOC(=O)C(CSC(c1ccccc1)(c1ccccc1)c1ccccc1)NC(=O)C(CSC(c1ccccc1)(c1ccccc1)c1ccccc1)NC(c1ccccc1)(c1ccccc1)c1ccccc1 (configuration not stated) | 104% |
| N#Cc1ncc(-c2cc(F)c(F)c(F)c2)c(NC2CCCCCC2)n1 | 92.6% |
| O=C1/C(=C\c2ccccc2)CN(C(=O)c2ccccc2F)C/C1=C\c1ccccc1 | -3.34% (active) |
| COc1ccc(/C=C/C(C)=N/OCC(=O)O)cc1 | 106% |
| COc1ccc2c(c1)nc(N)c1c3cccnc3cn21 | 37.8% |

| Compound | growth |
| --- | --- |
| COc1ccc(-c2nn(-c3cccc(NC(=O)Nc4ccc(Cl)c(C(F)(F)F)c4)c3)cc2-c2ccncc2)cc1Cl | 12.6% |
| CS(=O)(=O)Nc1ccc(Nc2c3ccccc3nc3cc([N+](=O)[O-])ccc23)cc1 | 12.6% |
| Cc1ccc(C)c(C(O)(c2cc(C)ccc2C)C2(O)CCCCC2)c1 | 89% |
| CC1CC(=O)OC(C)C1 (configuration not stated) | 110% |
| Cc1cs/c(=N\NC(=O)c2cc(-c3cc4ccccc4o3)nn2-c2ccccc2)n1-c1ccccc1 | 88.7% |
| CN(C)c1ccc(N=C2C=CC(=O)c3ccccc32)cc1 | 79.5% |
| Cc1ccc(NC(=O)NC2CCCCC2)cc1 | 106% |
| COc1ccc(/C=C2/CN(C(=O)c3ccc(C)cc3)C/C(=C\c3ccc(OC)cc3)C2=O)cc1 | 92% |
| Cc1ccc(Nc2cc(C)nc(NCCCNc3ccnc4cc(Cl)ccc34)n2)cc1 | -98.2% (active) |
| O=C1/C(=C\c2ccc(F)cc2)CN(C(=O)c2ccccc2F)C/C1=C\c1ccc(F)cc1 | -33.1% (active) |
| c1ccc([I+]c2ccccc2)cc1 | 77.1% |
| Cc1[nH]nc2c1C(c1cnn(C)c1)C(C#N)=C(N)O2 (configuration not stated) | 104% |
| CCOC(=O)N1C/C(=C/c2ccc(OC)cc2)C(=O)/C(=C/c2ccc(OC)cc2)C1 | 39.3% |
| COc1ccc(Nc2ncnc3c2c(SC)nn3-c2ccccc2)cc1 | 100% |
| CSC1=NCCCC1 | 102% |
| Clc1nc(Cl)c2c(ncn2C/C=C\Cn2cnc3c(Cl)nc(Cl)nc32)n1 | -100% (active) |
| O=C(O)CCCCSc1ncnc2nc[nH]c12 | 102% |
| CN(C)CCS(=O)(=O)CCN(C)C | 107% |
| Clc1ccc(Nc2ccnc(NCCCNc3ccnc4cc(Cl)ccc34)n2)cc1 | -93.9% (active) |
